# Source: PubChem BioAssay (Tox21)
# Inconclusive results are not listed. A call without a number means that no potency is given here. Values without a mark were called inactive. The source made the active and inactive calls. Unless noted, calls follow the shape of the dose curve; as a rule, active = well fitted curve in the direction sought with a large enough effect in the repeat runs; inconclusive = weak or mixed curves; inactive = no such curve, though single readings can be large; an effect the other way counts as inactive or inconclusive.
# Legend:
# [1] = qHTS assay to identify small molecule agonists of the vitamin D receptor (VDR) signaling pathway - cell viability counter screen (AID 743224); also: nearly all actives have a fitted effect of over 50% in size
# How it was run: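 Here cell health was gauged by luminescent ATP detection (CellTiter-Glo, 30 min RT) in VDR-bla cells that had been incubated with test compounds for 16 h at 37C and 5% CO2.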
# [2] = qHTS assay to identify small molecule antagonists of the vitamin D receptor (VDR) signaling pathway - cell viability counter screen (AID 743225); also: nearly all actives have a fitted effect of over 50% in size
# How it was run: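 Compounds were pinned onto VDR-bla HEK 293T cells together with 1-alpha,25-dihydroxyvitamin D3 at 3 nM final. After 16 h at 37C and 5% CO2 plus the reporter readout, cell viability was measured by CellTiter-Glo luminescence (30 min, room temperature).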
# [3] = qHTS assay to identify small molecule agonists of the NFkB signaling pathway (AID 1159509; active = well fitted curve in the direction sought with a large enough effect in the signal ratio in the repeat runs, not every such curve was filed as active; the % refers to the signal ratio)
# How it was run: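 NFkB-bla ME-180 cells with a beta-lactamase reporter under an NF-kB response element were plated overnight, treated with compounds in DMSO for 5 hr at 37 C, then loaded with FRET substrate for 1.5 hr at room temperature.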
# [4] = qHTS assay to identify small molecule agonists of the NFkB signaling pathway - cell viability counter screen (AID 1159515; calls by dose curve; also: nearly all actives have a fitted effect of over 55% in size)
# How it was run: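 5 hr compound treatment of NFkB-bla ME-180 cells (2,000/well, seeded overnight beforehand), followed by reporter substrate for 1.5 hr. CellTiter-Glo added afterward; luminescence after 30 min RT.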
# [5] = qHTS assay to identify small molecule agonists of the endoplasmic reticulum stress response signaling pathway (AID 1159516; active = well fitted activation curve with a large enough effect in the signal ratio in the repeat runs, not every such curve was filed as active; the % refers to the signal ratio)
# How it was run: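 Reporter HeLa cells (ESRE-beta-lactamase) underwent 5 hr compound incubation at 37 C and 5% CO2 in quantitative HTS format. Detection followed 2 hr of FRET substrate loading at room temperature.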
# [6] = qHTS assay to identify small molecule agonists of the endoplasmic reticulum stress response signaling pathway - cell viability counter screen (AID 1159517; calls by dose curve;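 also: HeLa cells carrying an ER stress response element beta-lactamase reporter; nearly all actives have a fitted effect of over 50% in size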)
# How it was run: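 Luminescence readout: CellTiter-Glo, 30 min RT, same wells as the ESRE-bla reporter read. HeLa ESRE-bla, 1,500 cells/well, o/n 37 C; cpd 5 hr 37 C/5% CO2.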
# [7] = qHTS assay to identify small molecule antagonists of the retinoid-related orphan receptor gamma (ROR-gamma) signaling pathway - cell viability counter screen (AID 1159520); also: nearly all actives have a fitted effect of over 50% in size
# How it was run: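 Tet-on ROR gamma CHO cells (1,000/well) were plated 4 hr, given compounds in DMSO for 2 hr at 37 C, then induced with 1 uM final doxycycline for 16 hr. Viability was read as ATP by CellTiter-Glo luminescence after 30 min.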
# [8] = biological target: Nuclear receptor ROR-gamma (Homo sapiens) (UniProt P51449); experiment: qHTS assay to identify small molecule antagonists of the retinoid-related orphan receptor gamma (ROR-gamma) signaling pathway (AID 1159521)
# How it was run: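 Test compounds were applied to Tet-on RORγ CHO cells 2 h ahead of doxycycline hyclate (1 uM final). Luciferase reporter activity was quantified by luminescence after 16 h at 37 C and 5% CO2.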
# [9] = qHTS assay to identify small molecule agonists of the AP-1 signaling pathway - cell viability counter screen (AID 1159525; calls by dose curve; also: nearly all actives have a fitted effect of over 55% in size)
# How it was run: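 ME-180 AP-1-bla, 2500 cells/well, Opti-MEM + 0.5% dialyzed FBS; overnight 37 °C; cpd 15-pt titration, 5 h 37 °C; CellTiter-Glo 30 min RT; luminescence read; normalised to TOAB and DMSO controls.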
# [10] = qHTS assay to identify small molecule agonists of the AP-1 signaling pathway (AID 1159526; calls by dose curve)
# [11] = biological target: Retinoic acid receptor RXR-alpha (Homo sapiens) (UniProt P19793); experiment: qHTS assay to identify small molecule agonists of the RXR signaling pathway (AID 1159527; calls by dose curve; also: nearly all actives have a fitted effect of over 35% in size; also: potency is read from the fitted curve at half-maximal effect)
# How it was run: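 Using 9-cis retinoic acid as the reference agonist, chemicals were tested in HEK 293T cells […] for 16 hr; substrate loading lasted 2 hr at room temperature.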
# [12] = qHTS assay to identify small molecule agonists of the RXR signaling pathway - cell viability counter screen (AID 1159529); also: nearly all actives have a fitted effect of over 50% in size
# How it was run: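 Compounds dissolved in DMSO were pinned onto HEK 293T cells carrying a beta-lactamase reporter under RXR-alpha control and incubated 16 hr. Cytotoxicity was then quantified by CellTiter-Glo luminescence.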
# [13] = qHTS assay to identify small molecule antagonists of the retinoid acid receptor (RAR) signaling pathway - cell viability counter screen (AID 1159551); also: nearly all actives have a fitted effect of over 35% in size
# How it was run: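 Seed C3RL4 cells; next day add compound, then retinol to 1 uM final; incubate 6 h at 37 C; add CellTiter-Glo; read luminescence after 30 min at RT.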
# [14] = qHTS assay to identify small molecule antagonists of the retinoic acid receptor (RAR) signaling pathway (AID 1159552; also: nearly all actives have a fitted effect of over 50% in size)
# How it was run: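 Test chemicals and DMSO controls were pin-transferred onto C3RL4 cells a day after seeding; retinol (1 uM final) followed at once. Luminescent reporter output was quantified after 6 hr of co-incubation and 30 min with detection reagent.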
# [15] = qHTS assay to identify small molecule agonists of the retinoic acid receptor (RAR) signaling pathway (AID 1159553); conditions: C3RL4 RARE luciferase reporter, agonist, 6 h; activation: at 73.3 µM (top of the series); also: potency is read from the fitted curve at half-maximal effect
# How it was run: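 Activation of retinol signaling was monitored via a RARE luciferase reporter in C3RL4 cells. After 6 hr compound treatment at 37 C, detection reagent was added for 30 min at room temperature before luminescence reading.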
# [16] = qHTS assay to identify small molecule antagonists of the estrogen related receptor (ERR) signaling pathway from Tox21 library - cell viability counter screen (AID 1224834); also: nearly all actives have a fitted effect of over 30% in size
# How it was run: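 CellTiter-Fluor fluorescence measured; ERR cells; 17.5 h compound incubation at 37 C; 30 min reagent step.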
# [17] = biological target: Luciferin 4-monooxygenase (Photinus pyralis) (UniProt P08659); experiment: qHTS assay to identify small molecule inhibitors of firefly luciferase (AID 1224835); also: nearly all actives have a fitted effect of over 25% in size; also: potency is read from the fitted curve at half-maximal effect
# How it was run: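 Quantitative HTS format; KM concentrations of both substrates. Purified P. pyralis FLuc activity quantified from luminescence images.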
# [18] = qHTS assay to identify small molecule agonists of the constitutive androstane receptor (CAR) signaling pathway - cell viability counter screen (AID 1224836); also: nearly all actives have a fitted effect of over 45% in size
# How it was run: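 23 h treatment, 37 C, 5% CO2. Cell line: HepG2 stably expressing hCAR with a CYP2B6-2.2kb construct. Co-treatment: PK11195, 0.75 uM final. Read-out: CellTiter-Fluor fluorescence intensity.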
# [19] = qHTS assay to identify small molecule antagonists of the constitutive androstane receptor (CAR) signaling pathway - cell viability counter screen (AID 1224837); also: nearly all actives have a fitted effect of over 45% in size
# How it was run: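 Using CellTiter-Fluor, viability is scored in HepG2 cells stably carrying hCAR and a 2.2kb CYP2B6 reporter after 23 hr compound exposure across 15 concentrations, with CITCO present at 50 nM.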
# [20] = biological target: Nuclear receptor subfamily 1 group I member 3 (Homo sapiens) (UniProt Q14994); experiment: qHTS assay to identify small molecule antagonists of the constitutive androstane receptor (CAR) signaling pathway (AID 1224838);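 also: HepG2 cells stably expressing hCAR with CYP2B6 luciferase reporter stimulated by CITCO; nearly all actives have a fitted effect of over 40% in size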
# How it was run: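 Reporter luminescence was quantified after 24 h exposure of hCAR/CYP2B6-2.2kb double-stable HepG2 cells to compounds at 15 concentrations in the presence of 50 nM CITCO final.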
# Sequence of Luciferin 4-monooxygenase (Photinus pyralis) (P08659 whole entry, looked up): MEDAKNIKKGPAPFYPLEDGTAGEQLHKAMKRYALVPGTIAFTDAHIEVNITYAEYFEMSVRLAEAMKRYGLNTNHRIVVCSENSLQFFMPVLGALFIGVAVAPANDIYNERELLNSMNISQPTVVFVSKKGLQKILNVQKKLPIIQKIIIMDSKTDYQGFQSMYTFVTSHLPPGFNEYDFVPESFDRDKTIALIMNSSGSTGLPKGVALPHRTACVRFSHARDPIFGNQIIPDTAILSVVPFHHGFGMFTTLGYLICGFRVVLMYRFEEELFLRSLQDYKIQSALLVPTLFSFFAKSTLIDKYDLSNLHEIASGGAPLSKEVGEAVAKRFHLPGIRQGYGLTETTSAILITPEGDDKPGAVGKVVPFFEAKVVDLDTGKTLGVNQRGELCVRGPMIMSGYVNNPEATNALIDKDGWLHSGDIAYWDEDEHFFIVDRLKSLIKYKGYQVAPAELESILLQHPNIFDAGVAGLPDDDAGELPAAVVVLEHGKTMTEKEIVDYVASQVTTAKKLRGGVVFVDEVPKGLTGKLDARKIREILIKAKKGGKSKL
# Sequence of Retinoic acid receptor RXR-alpha (Homo sapiens) (P19793 whole entry, looked up): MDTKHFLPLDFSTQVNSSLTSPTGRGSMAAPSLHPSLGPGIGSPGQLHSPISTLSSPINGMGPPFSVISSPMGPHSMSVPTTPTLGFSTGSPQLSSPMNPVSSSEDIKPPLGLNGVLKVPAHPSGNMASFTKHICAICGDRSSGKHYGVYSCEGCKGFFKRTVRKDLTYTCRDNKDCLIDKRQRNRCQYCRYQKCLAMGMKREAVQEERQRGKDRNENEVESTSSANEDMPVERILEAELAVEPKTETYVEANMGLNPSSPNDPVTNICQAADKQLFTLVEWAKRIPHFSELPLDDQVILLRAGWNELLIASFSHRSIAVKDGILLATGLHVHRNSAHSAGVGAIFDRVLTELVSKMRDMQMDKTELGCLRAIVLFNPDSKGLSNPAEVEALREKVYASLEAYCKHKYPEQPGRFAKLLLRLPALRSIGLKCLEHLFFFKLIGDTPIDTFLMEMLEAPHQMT
# Sequence of Nuclear receptor subfamily 1 group I member 3 (Homo sapiens) (Q14994 whole entry, looked up): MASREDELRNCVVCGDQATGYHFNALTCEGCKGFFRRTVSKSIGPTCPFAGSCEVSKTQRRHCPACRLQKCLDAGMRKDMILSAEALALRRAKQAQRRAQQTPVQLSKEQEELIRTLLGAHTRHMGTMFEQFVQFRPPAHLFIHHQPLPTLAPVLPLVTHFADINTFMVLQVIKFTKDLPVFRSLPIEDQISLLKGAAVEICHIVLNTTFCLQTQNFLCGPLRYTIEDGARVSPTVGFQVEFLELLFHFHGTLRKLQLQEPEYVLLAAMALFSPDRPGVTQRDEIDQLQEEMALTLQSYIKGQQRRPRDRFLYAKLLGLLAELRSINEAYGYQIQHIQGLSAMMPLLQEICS
Structure (SMILES),outcome [1],outcome [2],outcome [3],outcome [4],outcome [5],outcome [6],outcome [7],outcome [8],outcome [9],outcome [10],Potency [11],outcome [12],outcome [13],Potency [14],Potency [15],Potency [16],Potency [17],outcome [18],Potency [19],Potency [20]
Cc1ccccc1N1CCN(CCc2nnc3n2CCCC3)CC1,inactive,inactive,inactive,inactive,inactive,inactive,inactive,inactive,inactive,inactive,inactive,inactive,inactive,inactive,inactive,inactive,inactive,inactive,inactive,
CC(=O)Nc1ccc(C)cc1,inactive,,inactive,inactive,inactive,inactive,inactive,inactive,inactive,inactive,inactive,inactive,inactive,inactive,inactive,inactive,inactive,inactive,inactive,
O=C(Oc1ccccc1C(=O)O)c1ccccc1O,inactive,inactive,inactive,inactive,inactive,inactive,inactive,inactive,inactive,inactive,inactive,inactive,inactive,inactive,inactive,inactive,inactive,inactive,inactive,
OCCCCCCCl,inactive,inactive,inactive,inactive,inactive,inactive,inactive,inactive,inactive,inactive,inactive,inactive,inactive,inactive,inactive,inactive,inactive,inactive,inactive,
CCCCCCCCOC(C)=O,inactive,inactive,inactive,inactive,inactive,inactive,inactive,inactive,inactive,inactive,inactive,inactive,inactive,inactive,inactive,inactive,inactive,inactive,inactive,
Nc1nc(=O)n([C@@H]2O[C@H](CO)[C@@H](O)[C@@H]2F)cc1I,,inactive,inactive,inactive,inactive,inactive,inactive,inactive,inactive,inactive,inactive,inactive,inactive,inactive,inactive,inactive,inactive,inactive,inactive,
C[C@H](CCC(=O)O)[C@H]1CC[C@H]2[C@@H]3[C@H](O)C[C@@H]4C[C@H](O)CC[C@]4(C)[C@H]3C[C@H](O)[C@]12C,inactive,inactive,inactive,inactive,inactive,inactive,inactive,inactive,inactive,inactive,inactive,inactive,inactive,inactive,inactive,inactive,inactive,inactive,inactive,
COc1cc2c(Nc3ccc(Br)cc3F)ncnc2cc1OCC1CCN(C)CC1,inactive,,inactive,inactive,inactive,inactive,inactive,inactive,inactive,inactive,inactive,inactive,inactive,inactive,inactive,inactive,inactive,inactive,inactive,inactive
O=C(O)c1c(Cl)ccc(Cl)c1Cl,,inactive,inactive,inactive,inactive,inactive,inactive,inactive,inactive,inactive,15.5 µM (active),inactive,inactive,inactive,inactive,inactive,inactive,inactive,inactive,inactive
CN(C1CCCCC1)S(=O)(=O)c1ccccc1N,inactive,inactive,inactive,inactive,inactive,inactive,inactive,inactive,inactive,inactive,inactive,inactive,inactive,inactive,inactive,inactive,inactive,inactive,inactive,inactive
C=CCOc1c(Br)cc(C(C)(C)c2cc(Br)c(OCC=C)c(Br)c2)cc1Br,,inactive,inactive,inactive,inactive,inactive,inactive,inactive,inactive,inactive,inactive,inactive,inactive,inactive,inactive,inactive,inactive,inactive,inactive,
CCOC(=O)C(=O)c1csc(NC=O)n1,inactive,inactive,inactive,inactive,inactive,inactive,inactive,inactive,inactive,inactive,inactive,inactive,inactive,inactive,inactive,inactive,inactive,inactive,inactive,
CN(C)CCOCCN(C)CCO,inactive,inactive,inactive,inactive,inactive,inactive,inactive,inactive,inactive,inactive,inactive,inactive,inactive,inactive,inactive,inactive,inactive,inactive,,
CCCCC(=O)N(C)C,inactive,inactive,inactive,inactive,inactive,inactive,inactive,inactive,inactive,inactive,inactive,inactive,inactive,inactive,inactive,inactive,inactive,,inactive,
CC(C)COC(=O)/C=C/c1ccccc1,inactive,inactive,inactive,inactive,inactive,inactive,inactive,inactive,inactive,inactive,inactive,inactive,inactive,inactive,30.6 µM (active),inactive,7.1 µM (active),,inactive,inactive
O=C(O)/C=C/c1ccccc1,,inactive,inactive,inactive,inactive,inactive,inactive,inactive,inactive,inactive,inactive,inactive,inactive,inactive,inactive,inactive,inactive,inactive,inactive,
Cn1c(=O)c2c(ncn2CC2OCCO2)n(C)c1=O,inactive,inactive,inactive,inactive,inactive,inactive,inactive,inactive,inactive,inactive,inactive,inactive,inactive,inactive,inactive,inactive,inactive,,inactive,inactive
CCNC(=O)/C=C/c1cccc(Br)c1,inactive,inactive,inactive,inactive,inactive,inactive,inactive,inactive,inactive,inactive,inactive,inactive,inactive,inactive,15 µM (active),inactive,,inactive,,inactive
C=C(C)C(=O)OCCCCCCOC(=O)C(=C)C,inactive,inactive,inactive,inactive,inactive,inactive,inactive,inactive,inactive,inactive,inactive,inactive,inactive,inactive,inactive,inactive,inactive,,inactive,
C=CCOCC(CO)(COCC=C)COCC=C,inactive,inactive,inactive,inactive,inactive,inactive,inactive,inactive,inactive,inactive,inactive,inactive,inactive,inactive,inactive,inactive,inactive,,inactive,inactive
C[Si]1(C)N[Si](C)(C)N[Si](C)(C)N1,inactive,inactive,inactive,inactive,inactive,inactive,inactive,inactive,inactive,inactive,inactive,inactive,inactive,inactive,inactive,inactive,inactive,,,inactive
COCC(=O)Nc1c(I)c(C(=O)NCC(O)CO)c(I)c(C(=O)N(C)CC(O)CO)c1I (stereo unspecified),inactive,inactive,inactive,inactive,inactive,inactive,inactive,inactive,inactive,inactive,inactive,inactive,inactive,inactive,inactive,,inactive,inactive,,
CCOc1ccc(NC(=O)OC(C)C)cc1OCC,inactive,inactive,inactive,inactive,inactive,inactive,inactive,inactive,inactive,inactive,inactive,inactive,inactive,inactive,inactive,inactive,inactive,inactive,,inactive
O=C(CN1CCN(Cc2ccc3c(c2)OCO3)CC1)N1c2ccccc2Sc2ccccc21,,inactive,inactive,inactive,inactive,inactive,inactive,inactive,inactive,inactive,inactive,inactive,inactive,inactive,inactive,,inactive,inactive,inactive,inactive
O=C1c2ccccc2-c2ccccc21,,inactive,inactive,inactive,inactive,inactive,inactive,inactive,inactive,inactive,inactive,inactive,inactive,inactive,inactive,inactive,,,,inactive
Cc1ccccc1OCC1CO1 (stereo unspecified),inactive,inactive,inactive,inactive,inactive,inactive,inactive,inactive,inactive,inactive,inactive,inactive,inactive,inactive,inactive,,inactive,inactive,inactive,
CCCCC(C)C(=O)O (stereo unspecified),inactive,,inactive,inactive,inactive,inactive,inactive,inactive,inactive,inactive,inactive,inactive,inactive,inactive,inactive,inactive,inactive,inactive,,
C=C(C)C(=O)OC1CC(C)CC(C)(C)C1 (stereo unspecified),inactive,inactive,inactive,inactive,inactive,inactive,inactive,inactive,inactive,inactive,inactive,inactive,inactive,inactive,inactive,,inactive,inactive,inactive,
O=C1NC2NC(=O)NC2N1 (stereo unspecified),inactive,,inactive,inactive,inactive,inactive,inactive,inactive,inactive,inactive,inactive,inactive,inactive,inactive,inactive,inactive,inactive,,inactive,
